The source made the active and inactive calls. The calls were made as follows: active = hit-call score of the fitted dose curve at least 0.9, where 1 is the maximum; inactive = score below 0.9.

In test [1] the target is Bile acid receptor (Homo sapiens) (UniProt Q96RI1). Briefly: ATG_IR1_CIS: Attagene CIS-FACTORIAL HepG2 Assay for human Nuclear Receptor Subfamily 1 Group H Member 4 (NR1H4), IR1 submotif (AID 2282946). The conditions noted are these: IR1 reporter transcription, actives raise or lower the signal. In a few lines:
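Transient MRTU transfection, HepG2; 24 h dosing; RNA → RT-PCR → 6-FAM primer extension → HpaI digest → capillary electrophoresis fluorescence. Gain/loss of signal fitted relative to DMSO.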

Test [2] can be described thus: ATG_ISRE_CIS: Attagene CIS-FACTORIAL HepG2 Assay for human Interferon Regulatory Factor 1 (IRF1) binding to an Interferon-Stimulated Response Element (ISRE) (AID 2282948). The conditions noted are these: HepG2 ISRE cis-reporter (Attagene), mRNA transcription readout; actives raise or lower the signal. A digest of the protocol:
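Quantitation relies on labelled RT-PCR fragments separated by capillary electrophoresis. Human HepG2 cells bearing cis-promoter reporter constructs were treated 24 h; DMSO served as baseline for bidirectional fitting.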

Test [3] can be described thus: ATG_M_32_CIS: Attagene CIS-FACTORIAL HepG2 Assay for M32 Transcription Factor (Internal Marker) (AID 2282949).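 Also: background control marker of the multiplexed CIS panel rather than a real target.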 Particulars: HepG2 Attagene cis-factorial M32 reporter, mRNA; actives raise or lower the signal. In a few lines: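 Following 24 h chemical exposure of HepG2 cells transiently expressing cis-promoter reporter constructs, reporter transcript levels were determined by RT-PCR with fluorescent labelling and capillary electrophoresis, then fitted bidirectionally against DMSO.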

A short description of test [4]: ATG_M_06_CIS: Attagene CIS-FACTORIAL HepG2 Assay for M06 Transcription Factor (Internal Marker) (AID 2282950). Particulars: HepG2 Attagene CIS-FACTORIAL M06 internal marker reporter; actives raise or lower the signal. In a few lines: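 Terse: HepG2, transient MRTU transfection (FuGene 6), 24 h dosing; total RNA, oligo(dT) RT, PCR, FAM label, HpaI cut, capillary electrophoresis; bidirectional fit vs DMSO baseline; background-control endpoint.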

Test [5] has as its target Hypoxia-inducible factor 1-alpha (Homo sapiens) (UniProt Q16665). Briefly: ATG_HIF1a_CIS: Attagene CIS-FACTORIAL HepG2 Assay for human Hypoxia Inducible Factor 1 (HIF1A) (AID 2282951). Particulars: HepG2 Attagene cis-factorial HIF1a reporter transcription; actives raise or lower the signal. In a few lines:
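HepG2, transient cis-reporter library, 24 h dosing. RNA → RT (oligo dT) → PCR → 6-FAM primer extension → HpaI → CE. Bidirectional curve fit vs DMSO.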

Test [6] has as its target Hepatocyte nuclear factor 6 (Homo sapiens) (UniProt Q9UBC0). Briefly: ATG_HNF6_CIS: Attagene CIS-FACTORIAL HepG2 Assay for human Hepatocyte Nuclear Factor 6 (HNF6) (AID 2282952). The conditions noted are these: HepG2 Attagene cis-factorial HNF6 reporter transcription; actives raise or lower the signal. A digest of the protocol: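 Multiplexed mRNA reporter assay in transfected HepG2; 24 h dosing; RT-PCR plus capillary electrophoresis fluorescence; DMSO-referenced bidirectional curve fitting.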

For test [7], the target named is Heat shock factor protein 1 (Homo sapiens) (UniProt Q00613). The experiment in a line: ATG_HSE_CIS: Attagene CIS-FACTORIAL HepG2 Assay for human Heat Shock Transcription Factor 1 (HSE) (AID 2282953). Particulars: HepG2 HSE cis-reporter, Attagene RNA transcription; actives raise or lower the signal. A digest of the protocol: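 Read-out: fluorescence of reporter-specific RT-PCR fragments separated by capillary electrophoresis. HepG2 carrying transfected cis-element reporter units; 24 h dosing; activity fitted in both directions relative to DMSO baseline.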
Sequence of Heat shock factor protein 1 (Homo sapiens) (Q00613 whole entry, looked up, the tested form may be a part): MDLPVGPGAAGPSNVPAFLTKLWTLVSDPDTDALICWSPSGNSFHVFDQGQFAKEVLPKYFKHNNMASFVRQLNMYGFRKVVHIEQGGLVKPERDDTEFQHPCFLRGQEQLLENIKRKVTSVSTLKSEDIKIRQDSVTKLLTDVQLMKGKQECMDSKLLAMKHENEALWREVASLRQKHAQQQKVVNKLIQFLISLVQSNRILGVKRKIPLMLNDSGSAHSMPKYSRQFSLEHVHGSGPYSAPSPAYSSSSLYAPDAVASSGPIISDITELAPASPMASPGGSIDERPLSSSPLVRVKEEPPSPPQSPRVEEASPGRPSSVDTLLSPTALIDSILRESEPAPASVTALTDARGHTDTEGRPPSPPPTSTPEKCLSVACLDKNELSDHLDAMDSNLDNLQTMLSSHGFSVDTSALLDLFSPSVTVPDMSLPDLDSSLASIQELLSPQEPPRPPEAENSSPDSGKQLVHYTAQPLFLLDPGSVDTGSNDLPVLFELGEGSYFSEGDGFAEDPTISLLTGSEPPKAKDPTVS

Test [8] is described as follows: ATG_MRE_CIS: Attagene CIS-FACTORIAL HepG2 Assay for human Metal Responsive Element (MRE) (AID 2282954). Particulars: HepG2 MRE cis-reporter transcription, Attagene multiplex; actives raise or lower the signal. In a few lines:
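HepG2 cells transiently transfected with multiple cis-element reporter units measure endogenous MTF1-driven transcription. After 24 h compound exposure, reporter mRNA is quantified by RT-PCR with 6-FAM labelling, HpaI digestion and capillary electrophoresis; bidirectional fits versus DMSO.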

Test [9] is described as follows: ATG_PBREM_CIS: Attagene CIS-FACTORIAL HepG2 Assay for human Phenobarbital-responsive Enhancer Module (PBREM) (AID 2282955). The conditions noted are these: HepG2 PBREM cis-reporter, Attagene multiplexed transcription; actives raise or lower the signal. In a few lines: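 HepG2, transient MRTU transfection, 24 h dosing; RNA → oligo(dT) RT → PCR → 6-FAM extension → HpaI → CE. Bidirectional fit vs DMSO.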

Test [10] deals with Paired box protein Pax-6 (Homo sapiens) (UniProt P26367). The experiment in a line: ATG_Pax6_CIS: Attagene CIS-FACTORIAL HepG2 Assay for human Paired Box 6 (PAX6) (AID 2282956). Particulars: HepG2 CIS-FACTORIAL PAX6 reporter transcription, RNA readout; actives raise or lower the signal. In a few lines:
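After twenty-four hours of chemical exposure, transfected HepG2 cells are harvested for RNA. Cis-promoter reporter transcripts are amplified, fluorescently labelled and sized by capillary electrophoresis, with gain and loss of signal scored against DMSO.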

The nature of test [11]: ATG_PXRE_CIS: Attagene CIS-FACTORIAL HepG2 Assay for human Pregnane X Receptor Element (PXRE) (AID 2282957). The conditions noted are these: HepG2 Attagene CIS-FACTORIAL PXRE reporter, mRNA; actives raise or lower the signal. In a few lines: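 Cells: HepG2, transiently transfected reporter units under cis promoter control. Exposure: 24 h. Detection: reporter mRNA via RT-PCR/CE fluorescence; bidirectional fitting, DMSO-referenced.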

Test [12] can be described thus: ATG_PPRE_CIS: Attagene CIS-FACTORIAL HepG2 Assay for human Peroxisome Proliferator-activated Response Element (PPRE) (AID 2282958). The conditions noted are these: HepG2 PPRE cis-element reporter, Attagene transcription factor profiling; actives raise or lower the signal. A digest of the protocol: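 Transcript-level reporter induction in transfected HepG2 cells after 24 h chemical exposure, quantified by fluorescence from RT-PCR products separated by capillary electrophoresis.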

The nature of test [13]: ATG_RORE_CIS: Attagene CIS-FACTORIAL HepG2 Assay for human RAR-related Orphan Receptor Element (RORE) (AID 2282959). Particulars: HepG2 Attagene cis-factorial RORE reporter, mRNA; actives raise or lower the signal. A digest of the protocol:
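Multiplexed reporter assay measuring mRNA induction from a cis promoter element in transiently transfected HepG2 cells after 24 h treatment. Detection via RT-PCR and capillary electrophoresis fluorescence; DMSO serves as baseline.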

The target in test [14] is Transcription factor Sp1 (Homo sapiens) (UniProt P08047). Briefly: ATG_Sp1_CIS: Attagene CIS-FACTORIAL HepG2 Assay for human Specificity Protein 1 (Sp1) (AID 2282961). The conditions noted are these: HepG2 Sp1 cis-reporter transcription, actives raise or lower the signal. In a few lines:
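Measures mRNA induction of an Sp1-linked reporter in HepG2 cells 24 h post-dosing. Multiplexed reporters read by RT-PCR and capillary electrophoresis; DMSO serves as negative control and baseline.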

Test [15] in a line: ATG_SREBP_CIS: Attagene CIS-FACTORIAL HepG2 Assay for human Sterol Regulatory Element Binding (SREBP) (AID 2282962). The conditions noted are these: HepG2 Attagene cis-factorial SREBP reporter, mRNA; actives raise or lower the signal. In a few lines:
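Twenty-four hours after chemical dosing of transfected HepG2 cultures, reporter RNA was converted to cDNA, amplified, end-labelled with 6-FAM and resolved by capillary electrophoresis. Responses were fitted relative to DMSO.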

Test [16] addresses Signal transducer and activator of transcription 3 (Homo sapiens) (UniProt P40763). The experiment in a line: ATG_STAT3_CIS: Attagene CIS-FACTORIAL HepG2 Assay for human Signal Transducer and Activator of Transcription 3 (STAT3) (AID 2282963). The conditions noted are these: HepG2, Attagene cis-factorial STAT3 reporter transcription; actives raise or lower the signal. A digest of the protocol:
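HepG2 cells transiently transfected with cis-element-driven multiple reporter transcription units; after 24 h chemical exposure, reporter mRNA measured by RT-PCR, 6-FAM primer-extension labelling, HpaI digestion and capillary electrophoresis. Bidirectional fitting versus DMSO baseline.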

Test [17] can be described thus: ATG_TA_CIS: Attagene CIS-FACTORIAL HepG2 Assay for human TA Basal Promoter (AID 2282964). Particulars: HepG2 Attagene CIS-factorial TA basal promoter reporter; actives raise or lower the signal. In a few lines: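 Transfected HepG2, 24 h compound exposure; RNA → RT-PCR → FAM primer extension → HpaI cut → CE fluorescence. Gain/loss-of-signal fitted against DMSO negative control. Background-control readout.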

Test [18] in a line: ATG_TCF_b_cat_CIS: Attagene CIS-FACTORIAL HepG2 Assay for human T-Cell-Factor with beta-catenin (TCF/b-cat) (AID 2282965). The conditions noted are these: HepG2 TCF/beta-catenin cis-reporter transcription, actives raise or lower the signal. A digest of the protocol:
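HepG2 cells transiently transfected with multiple cis-promoter-regulated reporter transcription units, so endogenous transcription factor activity is measured. Reporter mRNA read 24 hours after dosing by RT-PCR, fluorescent labelling and capillary electrophoresis; bidirectional fitting against DMSO.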

Test [19] in a line: ATG_GRE_CIS: Attagene CIS-FACTORIAL HepG2 Assay for human Glucocorticoid Response Elements (GRE) (AID 2282947). Particulars: HepG2 GRE cis-reporter, Attagene multiplex mRNA; actives raise or lower the signal. A digest of the protocol: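 HepG2 cells transiently transfected with multiple cis-promoter reporter units measure endogenous TF activity; 24 h compound exposure. Reporter mRNA quantified by RT-PCR, FAM labelling, HpaI digestion and capillary electrophoresis; bidirectional fit vs DMSO baseline.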

Test [20] is described as follows: ATG_Sox_CIS: Attagene CIS-FACTORIAL HepG2 Assay for human SRY-box transcription factor (SOX) (AID 2282960). Particulars: HepG2 Attagene cis-factorial SOX reporter, mRNA; actives raise or lower the signal. A digest of the protocol:
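Cells were transfected with reporter constructs under cis-regulatory promoters, then exposed to chemicals for 24 h. Reporter transcripts were quantified by fluorescence after RT-PCR and capillary electrophoresis; activity was fitted in both directions against DMSO.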

Sequence of Hepatocyte nuclear factor 6 (Homo sapiens) (Q9UBC0 whole entry, looked up): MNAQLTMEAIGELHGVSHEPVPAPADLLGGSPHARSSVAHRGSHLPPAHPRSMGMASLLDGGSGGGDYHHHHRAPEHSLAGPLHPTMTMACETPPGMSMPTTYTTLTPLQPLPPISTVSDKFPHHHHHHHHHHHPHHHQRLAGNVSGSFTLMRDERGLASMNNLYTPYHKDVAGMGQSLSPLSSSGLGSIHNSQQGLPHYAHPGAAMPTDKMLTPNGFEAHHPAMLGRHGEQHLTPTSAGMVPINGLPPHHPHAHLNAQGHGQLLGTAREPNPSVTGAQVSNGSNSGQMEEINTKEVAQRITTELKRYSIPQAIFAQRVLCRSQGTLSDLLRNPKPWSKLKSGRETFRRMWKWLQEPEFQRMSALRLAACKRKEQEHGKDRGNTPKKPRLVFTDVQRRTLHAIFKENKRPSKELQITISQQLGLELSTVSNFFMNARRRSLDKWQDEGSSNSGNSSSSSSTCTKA
Sequence of Bile acid receptor (Homo sapiens) (Q96RI1 whole entry, looked up): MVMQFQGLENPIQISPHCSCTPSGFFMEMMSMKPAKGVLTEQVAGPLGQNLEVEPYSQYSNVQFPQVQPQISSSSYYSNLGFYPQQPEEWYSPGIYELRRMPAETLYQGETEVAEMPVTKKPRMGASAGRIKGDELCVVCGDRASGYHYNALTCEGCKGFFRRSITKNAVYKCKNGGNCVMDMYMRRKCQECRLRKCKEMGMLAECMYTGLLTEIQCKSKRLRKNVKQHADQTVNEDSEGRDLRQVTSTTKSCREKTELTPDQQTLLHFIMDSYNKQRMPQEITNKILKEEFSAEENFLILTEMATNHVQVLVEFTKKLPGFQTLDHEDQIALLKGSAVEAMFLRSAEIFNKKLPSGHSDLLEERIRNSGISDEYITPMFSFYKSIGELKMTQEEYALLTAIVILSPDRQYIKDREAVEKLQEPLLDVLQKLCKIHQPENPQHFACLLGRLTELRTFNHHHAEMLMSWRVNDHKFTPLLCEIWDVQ
Sequence of Transcription factor Sp1 (Homo sapiens) (P08047 whole entry, looked up): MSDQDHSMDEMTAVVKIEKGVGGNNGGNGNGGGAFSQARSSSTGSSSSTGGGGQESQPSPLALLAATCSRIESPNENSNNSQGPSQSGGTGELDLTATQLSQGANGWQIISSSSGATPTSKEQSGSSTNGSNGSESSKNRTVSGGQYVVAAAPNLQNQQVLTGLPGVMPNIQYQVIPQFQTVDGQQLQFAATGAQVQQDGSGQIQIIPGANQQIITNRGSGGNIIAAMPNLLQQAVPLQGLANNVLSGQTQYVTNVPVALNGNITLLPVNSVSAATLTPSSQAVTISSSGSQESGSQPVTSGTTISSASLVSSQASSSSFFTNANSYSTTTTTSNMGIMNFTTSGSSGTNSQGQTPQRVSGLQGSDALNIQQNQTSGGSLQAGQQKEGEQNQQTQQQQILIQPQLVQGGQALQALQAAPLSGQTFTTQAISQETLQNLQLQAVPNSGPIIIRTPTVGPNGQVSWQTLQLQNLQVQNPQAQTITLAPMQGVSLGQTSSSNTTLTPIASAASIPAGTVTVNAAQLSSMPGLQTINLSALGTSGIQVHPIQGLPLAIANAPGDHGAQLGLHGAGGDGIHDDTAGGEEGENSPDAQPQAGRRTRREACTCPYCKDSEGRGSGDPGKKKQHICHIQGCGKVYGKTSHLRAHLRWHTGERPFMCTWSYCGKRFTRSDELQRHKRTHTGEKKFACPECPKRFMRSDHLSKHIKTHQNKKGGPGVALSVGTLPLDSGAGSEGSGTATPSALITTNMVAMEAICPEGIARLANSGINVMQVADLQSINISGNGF
Sequence of Signal transducer and activator of transcription 3 (Homo sapiens) (P40763 whole entry, looked up): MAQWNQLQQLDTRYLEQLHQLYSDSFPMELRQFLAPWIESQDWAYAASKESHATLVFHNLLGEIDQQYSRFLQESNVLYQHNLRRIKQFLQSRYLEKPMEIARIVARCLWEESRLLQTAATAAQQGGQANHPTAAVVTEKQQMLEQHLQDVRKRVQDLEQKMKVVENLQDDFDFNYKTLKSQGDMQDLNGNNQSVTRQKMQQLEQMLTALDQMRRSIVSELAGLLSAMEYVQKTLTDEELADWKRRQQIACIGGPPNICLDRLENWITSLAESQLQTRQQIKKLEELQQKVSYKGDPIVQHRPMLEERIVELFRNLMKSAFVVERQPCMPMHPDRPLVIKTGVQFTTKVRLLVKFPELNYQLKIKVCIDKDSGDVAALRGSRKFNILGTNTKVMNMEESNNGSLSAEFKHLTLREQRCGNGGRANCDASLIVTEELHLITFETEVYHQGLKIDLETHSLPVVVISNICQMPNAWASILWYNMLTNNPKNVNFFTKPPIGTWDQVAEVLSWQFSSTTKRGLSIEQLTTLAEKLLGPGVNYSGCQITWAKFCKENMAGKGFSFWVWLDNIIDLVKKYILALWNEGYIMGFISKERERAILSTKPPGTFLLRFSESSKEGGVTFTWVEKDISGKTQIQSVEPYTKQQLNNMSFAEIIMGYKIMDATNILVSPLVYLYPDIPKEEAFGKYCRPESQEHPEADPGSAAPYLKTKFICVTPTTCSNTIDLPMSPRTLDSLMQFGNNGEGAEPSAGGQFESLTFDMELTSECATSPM
Sequence of Paired box protein Pax-6 (Homo sapiens) (P26367 whole entry, looked up): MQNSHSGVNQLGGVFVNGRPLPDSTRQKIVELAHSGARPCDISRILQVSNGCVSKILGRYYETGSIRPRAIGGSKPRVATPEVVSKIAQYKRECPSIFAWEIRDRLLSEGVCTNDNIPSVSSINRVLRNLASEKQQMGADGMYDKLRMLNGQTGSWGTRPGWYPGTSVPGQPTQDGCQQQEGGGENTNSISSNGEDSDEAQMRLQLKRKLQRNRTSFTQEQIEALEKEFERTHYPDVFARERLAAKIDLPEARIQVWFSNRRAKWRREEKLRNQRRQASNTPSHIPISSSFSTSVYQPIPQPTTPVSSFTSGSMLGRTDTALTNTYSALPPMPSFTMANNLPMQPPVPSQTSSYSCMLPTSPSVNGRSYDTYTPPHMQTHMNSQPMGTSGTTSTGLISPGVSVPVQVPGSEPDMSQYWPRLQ
Sequence of Hypoxia-inducible factor 1-alpha (Homo sapiens) (Q16665 whole entry, looked up): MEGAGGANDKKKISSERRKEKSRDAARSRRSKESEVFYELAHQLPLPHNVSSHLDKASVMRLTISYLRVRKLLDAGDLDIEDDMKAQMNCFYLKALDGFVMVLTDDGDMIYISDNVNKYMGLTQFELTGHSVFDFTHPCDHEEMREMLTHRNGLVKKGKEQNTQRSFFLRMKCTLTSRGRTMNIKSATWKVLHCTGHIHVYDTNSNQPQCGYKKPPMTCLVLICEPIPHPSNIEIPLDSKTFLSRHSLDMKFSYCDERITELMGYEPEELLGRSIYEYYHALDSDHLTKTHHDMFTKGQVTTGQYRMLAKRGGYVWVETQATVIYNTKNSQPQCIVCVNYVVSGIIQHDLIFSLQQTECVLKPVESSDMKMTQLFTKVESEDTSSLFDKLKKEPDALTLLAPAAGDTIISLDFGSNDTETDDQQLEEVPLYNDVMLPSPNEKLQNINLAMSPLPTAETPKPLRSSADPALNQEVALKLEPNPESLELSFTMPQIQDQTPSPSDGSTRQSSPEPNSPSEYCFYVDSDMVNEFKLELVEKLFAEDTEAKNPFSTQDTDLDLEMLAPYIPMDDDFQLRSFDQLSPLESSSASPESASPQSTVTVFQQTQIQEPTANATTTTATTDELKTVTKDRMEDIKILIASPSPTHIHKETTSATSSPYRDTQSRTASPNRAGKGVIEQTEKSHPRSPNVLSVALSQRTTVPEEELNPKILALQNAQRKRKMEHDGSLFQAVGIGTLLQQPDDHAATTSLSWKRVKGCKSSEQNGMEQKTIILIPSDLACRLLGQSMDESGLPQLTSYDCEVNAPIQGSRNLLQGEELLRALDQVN

As to `C1N2CN3CN1CN(C2)C3`, the compound was called inactive in test [1], in test [2], in test [3], in [4], in test [5] and in test [6]. Further, the call in test [7], in [8], in test [9], in [10], in [11] and in test [12] was inactive. The outcome in [13], in test [14], in test [15], in test [16], in test [17] and in test [18] was inactive.
Broadly, the AC50 is the concentration at which the activity in the assay is half-maximal. In the case of `CCOC(=O)c1ccc(C2CCC(NC[C@H](O)COc3ccc(O)c(NS(C)(=O)=O)c3)CC2)cc1` (stereo not given in full), the AC50 in test [1] is 53.2 µM (active); in [19], 53.8 µM (active); in test [2], 51.5 µM (active); in test [5], 7.81 µM (active); in test [8] it was 55 µM (active); in [9], 53.4 µM (active). For the same compound, the half-maximal activity concentration (AC50) in [10] was 46.5 µM (active); in test [12], 57.5 µM (active); in test [18] it was 48.3 µM (active). Moreover, the compound was called inactive in test [3], in test [4], in [6], in [11], in test [20] and in [14]. Besides, the call in test [15], in [16] and in test [17] was inactive.
On to `COc1ccc(/C=C/S(=O)(=O)NC(=O)c2ccc(C)cc2Cl)cc1`, for which the call in [1], in test [19], in test [2], in test [3], in test [4] and in test [5] was inactive. In addition, the outcome in [6], in [7], in test [8], in test [10], in [11] and in [12] was inactive. For the same compound, the call in [13], in test [20], in test [14], in test [15], in test [16] and in [17] was inactive. The call in test [18] was inactive.
In the case of `Cn1c(=O)cc(Oc2ccc(F)cc2F)c2cnc(NCC(C)(C)O)nc21`, the compound was called inactive in [1], in [19], in [2], in test [3], in test [4] and in [5]. In addition, the call in [6], in [8], in [9], in test [10], in [11] and in test [12] was inactive. Further, the call in test [13], in test [20], in [14], in [15], in test [16] and in test [17] was inactive. The AC50 in test [18] was 56.9 µM (active).
Take `CC(C)(O)c1coc(S(=O)(=O)NC(=O)Nc2c3c(cc4c2CCC4)CCC3)c1`: the result in test [1], in [19], in [2], in [3], in test [4] and in [5] was inactive. The compound was classed as inactive in [6], in test [7], in [8], in [9], in test [10] and in [13]. Also, the call in test [14], in test [15], in test [16], in test [17] and in test [18] was inactive. The AC50 in test [11] is 26.9 µM (active).
In the case of `CC(O)CN(CCN(CC(C)O)CC(C)O)CC(C)O` (stereo not given), the outcome in test [1], in test [19], in test [2], in test [3], in test [4] and in test [6] was inactive. For the same compound, the outcome in test [7], in test [8], in test [9], in test [10], in test [11] and in test [12] was inactive. Also, the call in test [13], in test [14], in test [15], in [16], in test [17] and in [18] was inactive.

The values are drawn from PubChem BioAssay (EPA / NIEHS).
